Apoferritin bind: binds horse apoferritin like a general anesthetic. Potency, µM (titrated, usually from 77.5 µM), without a hit: at the top dose activity change, negative = displacement, usual class: inhibitors. apoferritin/1-aminoanthracene competitive binding, fluorescence. AID 485281. 0.074% of 350,000 active; also: potency is read from the fitted curve at half-maximal effect; % is scaled to controls: 0 for no effect and ±100 for the full control effect; nearly all actives have a fitted effect of over 20% in size
Target sequence (P02791 2-175 limits assumed): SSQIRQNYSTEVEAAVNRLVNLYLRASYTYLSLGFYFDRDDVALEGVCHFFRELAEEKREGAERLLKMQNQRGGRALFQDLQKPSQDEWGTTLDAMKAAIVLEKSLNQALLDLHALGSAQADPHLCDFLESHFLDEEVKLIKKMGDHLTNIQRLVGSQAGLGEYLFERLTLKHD
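Apoferritin-based anesthetic binding model; compound displacement of fluorescent 1-AMA measured as endpoint fluorescence after 10 minutes at room temperature, scaled to free-ligand and complex controls.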
PKM2 activator: increases activity of human pyruvate kinase M2. Potency, µM (series often up to 57.5 µM), for the others: at the highest dose activation, most hits filed as activators. 0.34% of 260,000 active. purified PKM2, Kinase-Glo ATP luminescence, activation; response scale: 0% is enzyme alone, no compound; also: potency is read from the fitted curve at half-maximal effect; % is scaled to controls: 0 for no effect and ±100 for the full control effect; nearly all actives have a fitted effect of over 55% in size
Target sequence (P14618 whole entry, looked up): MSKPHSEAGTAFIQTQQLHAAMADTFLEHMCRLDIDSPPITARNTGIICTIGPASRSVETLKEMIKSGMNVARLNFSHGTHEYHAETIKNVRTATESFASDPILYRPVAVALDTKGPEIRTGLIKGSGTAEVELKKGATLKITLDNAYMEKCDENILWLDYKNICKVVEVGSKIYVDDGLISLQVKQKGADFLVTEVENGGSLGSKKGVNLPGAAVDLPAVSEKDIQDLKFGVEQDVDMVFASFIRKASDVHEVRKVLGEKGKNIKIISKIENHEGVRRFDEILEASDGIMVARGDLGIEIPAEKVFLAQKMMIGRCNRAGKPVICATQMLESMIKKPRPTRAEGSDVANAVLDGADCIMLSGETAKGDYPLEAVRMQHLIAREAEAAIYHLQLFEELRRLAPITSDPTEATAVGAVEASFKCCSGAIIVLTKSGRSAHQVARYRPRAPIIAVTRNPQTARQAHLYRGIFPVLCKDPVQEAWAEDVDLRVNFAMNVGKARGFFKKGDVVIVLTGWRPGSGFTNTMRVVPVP
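Kinase-Glo luminescence reports ATP generated from ADP (0.1 mM) and PEP (0.5 mM) by purified hPK-M2 after 1 h at room temperature, pH 7.2 imidazole buffer; intermediate enzyme activity allows detecting inhibitors and activators.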
IL2 activator: activates IL-2 in a cell-based reporter assay; 0.065% of 360,000 active; AID 652025; IL-2 activation reporter assay, cell-based qHTS; stimulated with anti-CD3/CD4/CD28 beads; in transgenic mouse T cells; activation, % (series mostly up to about 46 µM); in the data active = activation above about 50%; inconclusive = mostly about 30% to 49%; also: 0% is about no effect
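Readout: EGFP and DsRed signals by fluorescent plate cytometry. Unstimulated transgenic mouse T cells received compound 60 min before antibody-bead stimulation, then incubated 18 h at 37 degrees C.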
Integrin act MD: activators of alpha7 integrin expression for muscular dystrophy. alpha7betagal myoblasts, beta-gal FDG fluorescence, 48 h. Potency, µM (titrated, usually from 38.3 µM), for inactives: at the highest dose activation, most hits filed as activators. 0.064% of 350,000 active. AID 624291;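 also: potency is read from the fitted curve at half-maximal effect; 100% = response of the positive control SU9516; nearly all actives have a fitted effect of over 60% in size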
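alpha7betagal+/- myoblasts (passage 13, 250/well) treated 48 h at 37C with compounds at 1:260 dilution of DMSO stock. Lysed, then beta-galactosidase activity read as FDG fluorescence (ex 480/em 540) after 30 min, with pre-read for autofluorescence.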
BRCA1 expr act: BRCA1 expression activation | MCF7-BRCA1-FFLuc reporter, luminescence, 48 h; response scale: scaled: vehicle 0%, 10 µM genistein 100% | AID 624202 | 1.1% of 380,000 active | Potency, µM (series often up to 46.1 µM), without a hit: top-dose activation, actives largely listed as activators; also: potency is read from the fitted curve at half-maximal effect; nearly all actives have a fitted effect of over 80% in size
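Luminescence from a BRCA1-driven firefly luciferase in MCF7 cells was the read-out, taken 15 min after substrate addition following 48 h compound exposure at 37 °C. Data were normalized to a 10 microM genistein control and DMSO vehicle.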
An asterisk follows results filed as active; ? = inconclusive; / = not tested or not shown; [ ] = dose if it differs, or a comment. Hits are enriched below; roughly 1.3% of the tested compounds scored in any of these assays. Unless noted, calls follow the shape of the dose curve; as a rule, active = well fitted curve in the direction sought with a large enough effect; inconclusive = small, poorly fitted or top-dose-only effect, or another doubt; inactive = no such curve, though single readings can be large; an effect the other way counts as inactive or inconclusive.

SMILES	Apoferritin bind	PKM2 activator	IL2 activator	Integrin act MD	BRCA1 expr act
CCC1(c2ccc(O)cc2)NC(=O)N(C)C1=O (stereo not given)	1.8%	/	/	/	/
CC1(C)CCC(=O)N2CC[C@H]3C[C@H](OC(=O)Nc4ccc5c(c4)OCO5)C[C@@H]1[C@H]32	-4.0%	-0.8%	-2.9	5.7%	11.2µM*
O=C(N/N=C/c1cccc([N+](=O)[O-])c1)c1cccs1	7.3%	-3.6%	1.8	16.3%	12.6µM*
N=c1c(C(=O)NCc2ccc3c(c2)OCO3)cc2c(=O)n3ccccc3nc2n1Cc1cccnc1	?	?	-3.1	0.0%	3.3%
Cc1cc(C)c2nc(SCC(=O)Nc3cc(C)on3)c(C)cc2c1	-0.5%	/	-0.2	-5.0%	-0.7%
CCCOc1ccc(CN2C(=O)C(=O)c3cccc(C)c32)cc1	31.6µM*	/	/	/	/
Brc1ccc(-c2noc(COc3ccc4c(c3)CCC4)n2)o1	-0.2%	-11.6%	-0.9	0.6%	9.0%
O=C(Cc1ccccc1)n1nc(-c2ccco2)nc1SCc1ccccc1	?	5.0%	-1.1	13.0%	11.2µM*
O=C(Nc1ccc2c(c1)OCCO2)c1cccc(S(=O)(=O)N2CCCCC2)c1	-19.6%	-4.7%	-3.3	-21.1%	-28.2%
COc1nc(NC23CC4CC(CC(C4)C2)C3)nc(OC)n1	7.08µM*	-3.0%	-0.4	5.7%	8.1%
Cn1c2cc(C#N)sc2c2cnn(Cc3ccc(F)cc3)c(=O)c21	/	/	-0.3	/	-0.1%
Cc1ccc(-n2c(SCC(=O)N/N=C/c3ccccc3C(=O)O)nnc2-c2ccc(Cl)cc2)cc1	2.2%	-1.2%	4.3	-30.0%	-1.3%
Cc1cc(CNC(=O)c2cc(COc3ccc(F)c(F)c3)on2)nn1C	?	-0.2%	-2.9	8.6%	8.91µM*
O=C(NCCOc1ccccc1Cl)c1cc(F)c(F)cc1Cl	-17.7%	0.2%	0.1	12.4%	7.08µM*
C=CCn1cccc(C(=O)Nc2ccc(Cl)cc2)c1=O	0.0%	/	-0.3	-58.0%	5.62µM*
CCSc1ncc(Cl)c(C(=O)N2CCN(c3ccccc3OC)CC2)n1	1.7%	/	/	/	/
COc1cc(C2CC(=O)Oc3ccc(O)cc32)cc(OC)c1OC (stereo not given)	3.8%[110 µM]	/	/	/	/
CC(=O)c1ccc2c(c1)Cc1cc(C(C)=O)ccc1-2	7.2%	11.8%	4.7	20.4%	2µM*
COc1ccc(C(=O)c2sc(Nc3ccc(NC(C)=O)cc3)nc2C)cc1	?	-5.1%	2.7	-1.6%	-37.5%
CSc1nsc(N/N=C/c2ccc3c(c2)OCO3)c1C#N	-5.4%	/	0.2	13.4%	3.98µM*
Cc1ccc(NC(=O)Cn2c(=O)n(Cc3nc(C)no3)c(=O)c3cc4c(cc32)OCO4)c(C)c1	0.6%	/	/	/	/
O=C(c1nc2ccccc2[nH]1)c1ccccc1[N+](=O)[O-]	-4.7%	2.3%	-0.2	5.0%	11.2µM*
CCCOc1cccc(C(=O)Nc2ccc3c(c2)OCCO3)c1	-10.5%	1.7%[11.5 µM]	-0.7	16.6%	7.94µM*
COc1cccc(-c2nc(COc3ccc(Cl)cc3Cl)no2)c1	-15.2%	-1.5%	-0.1	0.6%	27.7%
COc1ccc([C@H]2Cc3cccc(O)c3C(=O)O2)cc1O	/	/	0.1	-1.2%	0.0%
SMILES	Apoferritin bind	PKM2 activator	IL2 activator	Integrin act MD	BRCA1 expr act
Cc1cc(C(=O)CSc2n[nH]c(N)n2)c(C)n1-c1cccc(F)c1	-19.0%	-1.2%	-1.5	-6.1%	12.6µM*
CS(=O)(=O)N1CCN(C(=O)c2ccc3c(c2)OCCO3)CC1	-9.7%	9.1%	0.4	11.9%	0.3%
COCCCNC(=O)c1ccc(-n2c(-c3ccccc3)cc3c2CCC(C)C3)cc1 (stereo not given)	-2.1%	/	/	/	/
C=C1CCN(C(CC(C)C)C(=O)NCCCc2ccccc2)S(=O)(=O)c2ccccc21 (stereo not given)	105.6%	/	/	/	/
O=C(NCCc1cccs1)c1cccs1	-18.7%	-1.5%	-0.7	?	6.31µM*
O=c1c2ccccc2sn1-c1ccc(S(=O)(=O)N2CCOCC2)cc1	/	/	/	/	18.5%
CNC(=S)N/N=C(\C)c1ccc(N2CCOCC2)cc1	-10.9%	-1.9%	-0.5	-51.3%	8.91µM*
COc1ccc(CC(=O)NCc2ccc3c(c2)CCN3C(C)=O)cc1	-14.7%	/	/	/	/
CCC(=O)Nc1ccc2c(c1)Cc1cc(NC(=O)CC)ccc1-2	4.0%	/	-2.5	0.0%	15.4%
Nc1nc2ncn(COCCO)c2c(=O)[nH]1	/	/	/	/	16.0%
COc1ccc2c(Cl)c(C(N)=O)sc2c1	-6.7%	0.4%	-2.5	6.0%	10µM*
NS(=O)(=O)c1ccc(NC(=O)c2cc(-c3ccccc3O)n[nH]2)cc1	5.9%	/	0.4	10µM*	26.0%
CCCCc1ccc(NC(=O)COC(=O)c2ccccc2OCC(=O)Nc2ccc(Br)cc2)cc1	/	/	/	/	0.0%
CCOc1ccc(N/C=C\C(=O)c2ccc3c(c2)OCO3)cc1	/	/	14.5	1.9%	4.47µM*
NC(=O)c1ccsc1NC(=O)c1ccc(S(=O)(=O)N2CCCC2)cc1	-16.1%	0.3%	-0.1	5.0%	12.6µM*
CC(=O)Nc1sc(N/N=C/c2ccccc2)nc1-c1ccc(C)cc1	-9.1%	?	-0.6	-9.4%	-3.8%
Cc1cccc(/C=C(\C#N)C(=O)Nc2ccccn2)c1	-3.6%	-1.0%	-1.7	-30.9%	22.4%
COCCCNC(=S)N1CCN(S(=O)(=O)c2ccc(OC)cc2)CC1	-3.2%	0.891µM*	0.9	7.4%	-1.1%
Cc1ccc(NC(=O)c2cc(-c3ccccc3O)n[nH]2)cc1Cl	12.9%	/	0.8	-20.7%	31.2%
CC(=O)Nc1sc(N/N=C/c2ccc(O)cc2)nc1-c1ccc(C)cc1	3.6%	17.8µM*	-0.7	10.8%	?
CCOc1ccc(NC(=O)C(Cc2ccccc2)N2C(=O)c3cccc4cccc(c34)C2=O)cc1 (stereo not given)	-5.4%	-4.0%	96.9*	-26.5%	-37.4%
CCOc1cccc(C(=O)N(Cc2ccc(N(C)C)cc2)CC2CCCO2)c1 (stereo not given)	-7.8%	/	/	/	/
O=c1[nH]c2ccccc2nc1/C=C/c1ccccc1	-12.8%	-8.4%	0.2	32.5%	3.98µM*
O=C(Nc1ccc2c(c1)OCCO2)c1cccc(S(=O)(=O)N2CCOCC2)c1	-16.3%	-1.0%	-1.4	-24.7%	10µM*
CCc1cccc(NC(=O)c2sc3nc4n(c(=O)c3c2C)CCC4)c1	-19.4%	/	-2.2	-6.7%	12.6µM*
SMILES	Apoferritin bind	PKM2 activator	IL2 activator	Integrin act MD	BRCA1 expr act
Cc1nn(CC(=O)N2CCN(c3cccc(Cl)c3)CC2)c(=O)c2c1sc1ccccc12	-8.7%	/	/	/	/
CNc1nc(Cl)nc2c1ncn2CC(COC(=O)C(C)(C)C)COC(=O)C(C)(C)C	-3.8%	/	/	/	/
O=C(Nc1ccc2c(c1)OCO2)c1cnc2n(c1=O)CCS2	-3.6%	-6.1%	-0.2	19.5%	2.51µM*
Cc1cccc(OCC(=O)Nc2cc(C)c(O)c(-c3nc4ccccc4o3)c2)c1	/	/	/	/	-7.5%
c1ccc2sc(N3CCOCC3)nc2c1	-10.8%	-5.6%	-0.7	22.8%	8.91µM*
Cc1ccccc1NC(=O)Cn1c(=O)n(Cc2ccc3c(c2)OCO3)c(=O)c2oc3ccccc3c21	-11.4%	/	/	/	/

Compound activity from PubChem BioAssay.
